Screens deposited in PubChem BioAssay by several laboratories.
Rows were chosen to be rich in hits. Some 0.96% of all compounds tested hit in one or more screens of this group.
beta cell repl: MIN6 beta-cell proliferation induction | proliferation, % at 10 µM | MIN6 cells proliferation, ATPlite luminescence, 48 h; cells starved in 0.2% serum; 100% = growth in 10% serum | 330,000 tested, 0.29% active | AID 2380;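 active means compounds whose signal lies at least 3.5 SD above the mean of all wells on their plate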;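 further: 0% = DMSO-treated cells in low-serum medium and 100% = 10% serum control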
V-ATPase pH: alters yeast V-ATPase proton transport; S. cerevisiae, pHLuorin cytosolic pH fluorescence; response, % at 10 µM; 350,000 tested, 0.37% active; in the data active means response mostly above about 7.3%, no sharp cut-off; inactive means mostly below about 5.4%; further: actives read high
HDAC3 inhib: inhibitors of human histone deacetylase 3; inhibition, % at 8.3 µM; recombinant HDAC3, fluorogenic peptide/trypsin coupled, fluorescence; 320,000 tested, 0.15% active; O15379; AID 2718; in the data active means inhibition above about 26%, passing the limit was not always enough; inconclusive means no clear call, values can overlap the other calls
DAGLB inhibitor: diacylglycerol lipase beta (human) inhibition. HEK293T DAGLB membrane lysate, EnzChek fluorogenic substrate. Q8NCG7. 340,000 tested, 0.059% active. inhibition, % at 5.17 µM; in the data active means inhibition above about 34%;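 further: 0% = enzyme with vehicle and 100% = wells lacking enzyme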
Target sequence (Q8NCG7 whole entry, looked up): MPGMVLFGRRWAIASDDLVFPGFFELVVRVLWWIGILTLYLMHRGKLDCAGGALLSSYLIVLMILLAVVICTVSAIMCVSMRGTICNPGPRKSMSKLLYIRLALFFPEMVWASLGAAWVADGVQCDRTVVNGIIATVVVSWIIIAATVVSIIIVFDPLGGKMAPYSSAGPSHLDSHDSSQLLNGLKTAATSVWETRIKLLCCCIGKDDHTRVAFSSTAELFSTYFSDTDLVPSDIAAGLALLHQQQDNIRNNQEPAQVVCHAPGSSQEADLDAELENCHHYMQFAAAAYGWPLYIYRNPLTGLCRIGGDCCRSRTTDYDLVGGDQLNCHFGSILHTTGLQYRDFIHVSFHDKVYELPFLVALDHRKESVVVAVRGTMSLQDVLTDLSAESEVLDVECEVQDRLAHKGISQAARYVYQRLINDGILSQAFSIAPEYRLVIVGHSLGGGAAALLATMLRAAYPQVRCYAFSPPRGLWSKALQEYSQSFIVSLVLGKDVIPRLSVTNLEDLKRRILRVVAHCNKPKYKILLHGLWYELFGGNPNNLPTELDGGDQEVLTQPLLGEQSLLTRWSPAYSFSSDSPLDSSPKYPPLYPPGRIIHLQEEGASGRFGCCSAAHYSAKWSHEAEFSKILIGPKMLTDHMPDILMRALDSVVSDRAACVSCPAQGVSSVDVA
Rtt109 Vps75: C. albicans Rtt109 histone acetyltransferase inhibition | Q5AAJ8 | purified Rtt109/Vps75, ThioGlo CoA-SH fluorescence, 4 h | inhibition, % at 34.9 µM | 330,000 tested, 0.16% active | AID 540336;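 active means inhibition of at least 50% in every replicate; inconclusive means best replicate reaches 50% inhibition but some replicates fall short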
V-ATPase pH SP: modulates yeast V-ATPase proton transport; shares compounds with V-ATPase pH; response, % at 10 µM; S. cerevisiae pHLuorin cytosolic pH; 980 tested, 2% active; AID 602197; in the data active means response above about 24%;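 further: plate controls were vehicle wells for no effect and positive control wells for full effect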
* hit, by the source's call; ? = inconclusive; . = no result shown.

SMILES	beta cell repl	V-ATPase pH	HDAC3 inhib	DAGLB inhibitor	Rtt109 Vps75	V-ATPase pH SP
CN1CCN(c2nc3c(c(=O)n(C)c(=O)n3C)n2Cc2ccc(Cl)cc2)CC1	-2	8.0*	0	-5	-2	-8
O=[N+]([O-])c1ccc2c(c1)C(O)n1nc(-c3ccc(Cl)cc3Cl)nc1S2 (stereo not given)	-1	7.3*	-1	2	-1	-1
O=C(Nc1cccc2c1CCCC2)c1ccc(Cl)c([N+](=O)[O-])c1	-2	-1	3	-7	4	.
CC(=O)N(CC1CCCO1)c1nnc(-c2ccccn2)s1 (stereo not given)	1	8	-7	-1	-2	.
CNC(=O)CSc1nc2ccccc2c(=O)n1C1CCCCC1	-4	-3	-2	0	3	.
CCc1ccc(N2CN(Cc3cccnc3)CNC2=S)cc1	-3	2	3	-1	1	.
Cc1ccc(S(=O)(=O)c2cc3ccccc3oc2=Nc2ccc3c(c2)OCO3)cc1	-2	0	-6	2	-3	.
CCCn1c(=O)c2sccc2n2c(CCCC(=O)NC3CCN(Cc4ccccc4)CC3)nnc12	-6	10*	3	0	-2	-1
Cn1c(=O)c2c(nc(NC3CCCCC3)n2Cc2ccccc2)n(C)c1=O	-5	1	-4	1	3	.
CC(C)(C)C(=O)Nc1ccc(S(=O)(=O)N2CCCC2)cc1	1	8.5*	1	-2	-1	0
CN1CCN(c2nc(-c3ccncc3)nc3ccccc23)CC1	1	-4	8	-3	-9	.
CCCCCOc1ccc2oc(=O)c3c(c2c1)CCCN3C(=O)CN1CCCC(C(=O)OCC)C1 (stereo not given)	-6	13*	4	-9	12	2
Cc1ccc(C)c(OCc2ccc(C(=O)NN)o2)c1	0	0	1	-6	4	.
COc1ccc(/C=C2\Oc3cc(OCC(N)=O)ccc3C2=O)cc1OC	-2	-1	10	-5	4	.
Cc1ccc(S(=O)(=O)NC(=O)NCCCCNC(=O)NS(=O)(=O)c2ccc(C)cc2)cc1	-2	18*	-7	2	-7	1
COC(=O)c1ccccc1S(=O)(=O)N1CCC(C(=O)OCC(=O)c2ccccc2OC)CC1	2	0	-2	-2	10	.
C1=Cc2ccccc2Nc2ccccc21	-3	12*	-1	1	-9	1
Nc1cccc(P(=O)(c2ccccc2)c2ccccc2)c1	1	9.6*	7	4	-13	1
CN(CC(=O)Nc1cccc(Cl)c1)C1=NS(=O)(=O)c2ccccc21	-4	3	0	0	3	.
CCCNC(=O)CCCN1C(=O)c2ccccc2Sc2ncccc21	-3	9.0*	1	1	4	5
O=C1CC(N2CCC(c3nc4ccccc4[nH]3)CC2)C(=O)N1c1cccc(F)c1 (stereo not given)	1	5.8*	-8	0	0	3
COC(=O)C1=C(C)NC(=O)NC1c1ccc([N+](=O)[O-])o1 (stereo not given)	0	0	7	0	-5	.
CN(C)C(CNC(=O)C1CC(=O)N(c2cccc(C(F)(F)F)c2)C1)c1ccccc1 (stereo not given)	.	.	.	1	.	.
Cc1cccc(S(=O)(=O)N(C)C[C@H]2OCc3cn(nn3)CCCC(=O)N([C@H](C)CO)C[C@@H]2C)c1	.	4.9*	.	0	.	1
Cc1ccc(S(=O)(=O)N2CCCC(c3nc4c(nnn4Cc4ccc5c(c4)OCCO5)c(=O)[nH]3)C2)cc1 (stereo not given)	-3	2	9	1	4	.
SMILES	beta cell repl	V-ATPase pH	HDAC3 inhib	DAGLB inhibitor	Rtt109 Vps75	V-ATPase pH SP
COc1cc(CNCc2ccc(OC)c(OC)c2OC)cc(OC)c1	-5	12*	-5	0	6	-5
CCCCn1c(CN2CCOCC2)nc2c1c(=O)n(C)c(=O)n2C	4	-3	.	-1	-1	.
O=C(CSc1n[nH]c(-c2ccco2)n1)Nc1ccccc1Cl	-3	12*	12	-2	9	-3
O=C(CCCCC(=O)Nc1ccccc1Cl)Nc1ccccc1Cl	-2	3	1	-2	0	.
CC(NC(=O)Nc1ccc2c(c1)OCO2)C1CCCO1 (stereo not given)	-1	2	2	1	-4	.
COc1ccccc1NC(=O)c1ccccc1S(=O)(=O)c1ccccc1[N+](=O)[O-]	-2	11*	-6	-3	.	6
Cc1ccc(C2CC(=O)C(C=NCCN3CCN(C(=S)Nc4ccccc4)CC3)=C(O)C2)cc1 (stereo not given)	1	0	6	-1	23	.
CN(Cc1ccccc1)C(=O)c1cccc(NC(=O)Cc2ccc(NC(=O)C3CCCN(C(=O)C4CCCCC4)C3)cc2)c1 (stereo not given)	.	1	.	-3	9	.
O=C(CNC(=O)c1sc2ccccc2c1Cl)NCc1cccnc1	3	2	-1	2	-4	.
NCC1OC(n2cnc3c(N)ncnc32)CC1O (stereo not given)	.	0	.	4	14	.
Cc1cc(C(=O)O)c2ccccc2n1	1	16*	-5	3	-1	4
Nc1ncnc2nc(SCC(=O)Nc3cccc(C(F)(F)F)c3)[nH]c12	0	6	-5	2	-6	.
Nc1nc(SCc2ccccc2Cl)nc2nc3c(cc12)CCCC3	0	-1	5	-1	8	.
COc1ccc(OC)c(NC(=O)CCNS(=O)(=O)c2cccs2)c1	-1	0	4	4	-10	.
Cc1ccc(C)c(OCc2ccc(C(=O)Nc3ccc([N+](=O)[O-])cn3)o2)c1	-2	9.9*	0	-7	0	5
C[C@H]1COC2=C1C(=O)C(=O)c1c2ccc2c1CCCC2(C)C	.	-5	4	10	3	.
Cc1ccc(C(=O)OCCc2sc[n+](Cc3ccccc3)c2C)cc1	0	47*	5	2	-1	2
CCOC(=O)CC1(C)SC(NC(C)=O)=NN1C(C)=O (stereo not given)	0	4	-3	1	-5	.
Cc1cccc(Nc2nc3c(S(=O)(=O)c4ccccc4)nnn3c3ccccc23)c1	-4	2	3	-2	-11	.
COc1ccc(Nc2ncnc3c2cnn3-c2ccccc2)cc1OC	1	11*	-1	3	9	5
COc1cccc(CNc2ccc([N+](=O)[O-])cc2C)c1	1	0	2	-3	5	.
O=C(NC(Cc1ccccc1)C(=O)N1CCN(c2ccccn2)CC1)c1ccco1 (stereo not given)	1	12*	0	1	-7	-2
S=c1[nH]c2cc(Cl)ccc2s1	-2	.	7	5	-3	.
N#C/C(=C\c1cc(Cl)cc(Cl)c1O)C(=O)NC1CCCCC1	-6	15*	-5	5	16	1
Cn1nnnc1Sc1c(Cl)cccc1[N+](=O)[O-]	-3	7.8*	2	0	.	3
CCOC(=O)c1c(C)n(CCNC(C)=O)c2ccc(O)cc12	-1	-2	-11	-2	.	.
COc1cccc(NC(=O)c2ccccc2-c2ccccc2)c1	-1	8.8*	-3	-3	0	-3
COc1nc(NC(C)(C)C)nc(Oc2ccc(=O)n(C)n2)n1	3	2	5	-1	-19	.
